Source: PubChem BioAssay (NCATS)
Records with an inconclusive call do not appear. A call without a number means that no potency is given here. Unmarked numbers belong to inactive results. Active and inactive are the calls of the source. The call rests on the fitted dose curve; in most records, active means well fitted inhibition curve with a large enough effect; inconclusive means small, poorly fitted or top-dose-only effect; inactive means no such curve, though single readings can be large or run the other way.

Tests used:
[1] = tested on: Zika virus NS2B-NS3 protease (unlinked complex); assay: Primary screen GU Rhodamine qHTS for Zika virus inhibitors: Unlinked NS2B-NS3 protease assay (AID 1347159); further: nearly all actives have a fitted effect of over 60% in size
How it was run: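 Unlinked NS2B/NS3, 25 nM; Rhod110 peptide, 1.5 microM; compounds, up to 114 microM. Reaction run 15 min at RT in 10 mM Tris-HCl pH 8.0, 0.01% Tween 20; kinetic fluorescence change fitted with a 4-parameter Hill model.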

[2] = tested on: Zika virus NS2B-NS3 protease (linked construct); assay: Primary screen NINDS Rhodamine qHTS for Zika virus inhibitors (AID 1347160); further: nearly all actives have a fitted effect of over 55% in size
How it was run: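 Single-chain NS2B-NS3 protease, 25 nM, pH 8.0; compounds preincubated 15 min. Activity: Rhodamine110 release from 1.5 microM substrate over 15 min, room temperature, data fitted to 4-parameter Hill.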

C[C@@H]1O[C@@H](O[C@H]2[C@H](O[C@H]3[C@H](O[C@H]4CC[C@@]5(C)C(CC[C@]6(C)C5CC=C5[C@@H]7CC(C)(C)CC[C@]7(C(=O)O[C@@H]7O[C@H](CO)[C@@H](O[C@@H]8O[C@@H](C)[C@H](O)[C@@H](O)[C@H]8O)[C@H](O)[C@H]7O)CC[C@]56C)C4(C)C)OC[C@H](O)[C@@H]3O)O[C@H](CO)[C@@H](O)[C@@H]2O)[C@H](O)[C@H](O)[C@H]1O (some centres not stated)
activity change, negative = inhibition [1]: 6.71% [at 19.1 µM] | activity change, negative = inhibition [2]: 35.2% [at 10.7 µM]

CC[C@]12C=CCN3CC[C@@]4(c5cc([C@@]6(C(=O)OC)C[C@H]7C[C@@H](C(C)(F)F)CN(Cc8c6[nH]c6ccccc86)C7)c(OC)cc5N(C)[C@H]4[C@@](O)(C(=O)OC)[C@@H]1OC(C)=O)[C@@H]32
Potency [1]: inactive | Potency [2]: inactive

Cc1cc(Nc2ncc3cc(-c4c(Cl)cccc4Cl)c(=O)n(C)c3n2)ccc1F
Potency [1]: inactive | Potency [2]: inactive

COc1cc2c(cc1OC)CC(=O)N(CCCNC[C@H]1Cc3cc(OC)c(OC)cc31)CC2
Potency [1]: inactive | Potency [2]: inactive

CCC(=O)O[C@H]1C(C)(C)[C@H]([C@@H](O)C(=O)OC)[C@]2(C)C(=O)[C@@]1(O)[C@H]1O[C@]13C1CC(=O)O[C@@H](c4ccoc4)[C@]1(C)CCC32 (some centres not stated)
Potency [1]: inactive | Potency [2]: inactive

C=CC(=O)Nc1cc(Nc2ncc(Cl)c(-c3c[nH]c4ccccc34)n2)c(OC)cc1N(C)CCN(C)C
Potency [1]: inactive | Potency [2]: inactive

CC[C@@H](N)CNc1ccnc(-c2cc(-c3cnn(C)c3)ccc2O)n1
Potency [1]: inactive | Potency [2]: inactive

C=C(C(=O)O)C1CCC2(C)CCC(O)C(C)(O)C2C1 (configuration not stated)
Potency [1]: inactive | Potency [2]: inactive

C=CC(C)(C)c1[nH]c2cc3c(cc2c1CC1NC(=O)C2CCCN2C1=O)C=CC(C)(C)O3 (configuration not stated)
Potency [1]: inactive | Potency [2]: inactive

COc1ccc(CC2C(=O)NC(C)C(=O)N(C)C3Cc4ccc(cc4)Oc4cc(ccc4OC4OC(CO)C(O)C(O)C4O)CC(C(=O)NC(C)C(=O)NC(C)C(=O)N2C)N(C)C3=O)cc1 (configuration not stated)
Potency [1]: inactive | Potency [2]: inactive

C=C[C@H]1[C@H](O[C@@H]2O[C@H](CO)[C@@H](O)[C@H](O)[C@H]2O)OC=C(C(=O)OC)[C@H]1CC(=O)O
Potency [1]: inactive | Potency [2]: inactive

CC(=O)O[C@H]1C[C@@]2(C)[C@@H](CC[C@H]3[C@@]4(C)C=CC(=O)[C@@H](C)[C@@H]4[C@H](O)C(=O)[C@@]32C)/C1=C(/CCC=C(C)C)C(=O)O
Potency [1]: inactive | Potency [2]: inactive

CCC(COC)n1nnc2c(Nc3ccc(OC)cc3C)nc(C)cc21 (configuration not stated)
Potency [1]: inactive | Potency [2]: inactive

CC(C)CC1NC(=O)C2CC3(O)c4ccccc4NC3N2C1=O (configuration not stated)
Potency [1]: inactive | Potency [2]: inactive

C=C[C@]1(C)C[C@H](O)[C@@H]2[C@H](OC(=O)[C@@H]2C)C1/C(C)=C/O[C@@H]1O[C@H](CO)[C@@H](O)[C@H](O)[C@H]1O (some centres not stated)
Potency [1]: inactive | Potency [2]: inactive

C=C1C(=O)O[C@@H]2/C=C(\C)C(=O)/C=C/[C@](C)(O)C[C@@H](OC(=O)C(C)C)[C@@H]12
Potency [1]: inactive | Potency [2]: inactive

C[C@@H]1O[C@@H](O[C@H]2[C@H](O)[C@@H](O[C@@H]3O[C@H](CO)[C@@H](O)[C@H](O[C@@H]4O[C@H](CO)[C@@H](O)[C@H](O)[C@H]4O)[C@H]3O)[C@H](O[C@H]3CC[C@@]4(C)C(=CC[C@@H]5C4CC[C@@]4(C)C5C[C@@H]5OC6(CC[C@@](C)(CO[C@@H]7O[C@H](CO)[C@@H](O)[C@H](O)[C@H]7O)O6)[C@@H](C)[C@@H]54)C3)O[C@@H]2CO)[C@H](O)[C@H](O)[C@H]1OC1OC(CO)C(O)C(O)C1O (some centres not stated)
activity change, negative = inhibition [1]: -17.5% [at 19.1 µM] | activity change, negative = inhibition [2]: -10.4% [at 10.7 µM]

Cc1ccc(Cc2c(C)nc3nc(SCC(=O)NCCN4CCNCC4)nn3c2C)cc1
Potency [1]: inactive | Potency [2]: inactive

COC(=O)C1=COC(OC2OC(CO)C(O)C(O)C2O)C2C1C=CC2(O)CO (configuration not stated)
Potency [1]: inactive | Potency [2]: inactive

O=C1Nc2ccccc2C(O)(c2ccccc2)C1O (configuration not stated)
Potency [1]: inactive | Potency [2]: inactive

CNCc1ccc(-c2cc(-c3nc(-c4ccc(S(=O)(=O)C(C)C)cc4)cnc3N)on2)cc1
Potency [1]: inactive | Potency [2]: inactive

CS(=O)(=O)NCC1CCC(Nc2nc3c(s2)CCSc2ccccc2-3)CC1 (configuration not stated)
Potency [1]: inactive | Potency [2]: inactive

O=C1NC(Cc2c[nH]c3ccccc23)C(=O)NC1Cc1cnc[nH]1 (configuration not stated)
Potency [1]: inactive | Potency [2]: inactive

C/C(=C\CCC(C)CCO)C(=O)OC1(C)CCC2C(C(=O)O)=COC(OC3OC(CO)C(O)C(O)C3O)C21 (configuration not stated)
Potency [1]: inactive | Potency [2]: inactive

COCCOc1cnc2ccn([C@H](C)c3nnc4c(F)cc(-c5cnn(C)c5)cn34)c(=O)c2c1
Potency [1]: inactive | Potency [2]: inactive

C[C@@H]1C[C@@H]([C@@H](O)C(C)(C)O)O[C@H]2C[C@@]3(C)C(=C12)C[C@H](O)[C@H]1[C@@]2(C)CCC(=O)C(C)(C)C2CC[C@@]13C (some centres not stated)
Potency [1]: inactive | Potency [2]: inactive

COc1c2ccoc2cc2oc(CO[C@@H]3O[C@H](CO)[C@@H](O)[C@H](O)[C@H]3O)cc(=O)c12
Potency [1]: inactive | Potency [2]: inactive

COc1cc(C)c(C(=O)O[C@H]2[C@@H](OC(C)=O)[C@H](n3ccc(=O)[nH]c3=O)O[C@@H]2CO)c(OC)c1
Potency [1]: inactive | Potency [2]: inactive

COc1ccc(C2(O)c3ccccc3NC(=O)C2O)cc1 (configuration not stated)
Potency [1]: inactive | Potency [2]: inactive

C=CC(C)(CC/C=C(\C)C(=O)OC)OC1OC(COC(=O)CC(C)(O)CC(=O)O)C(OC2OC(CO)C(O)C(O)C2O)C(O)C1O (configuration not stated)
Potency [1]: inactive | Potency [2]: inactive

CN[C@H](C(=O)N[C@H](C(=O)N(C)[C@H](/C=C(\C)C(=O)O)C(C)C)C(C)(C)C)C(C)(C)c1ccccc1
Potency [1]: inactive | Potency [2]: inactive

CNC(=O)c1ccccc1Nc1nc(Nc2ccc(N3CCNCC3)cc2)ncc1Cl
Potency [1]: inactive | Potency [2]: inactive

CC(O)CCC1C(CO[C@@H]2O[C@H](CO)[C@@H](O)[C@H](O)[C@H]2O)CC(O)CC1(C)C (some centres not stated)
Potency [1]: inactive | Potency [2]: inactive

CCNCc1nc2c(N)nc3ccccc3c2n1CC(C)(C)O
Potency [1]: inactive | Potency [2]: inactive

CO[C@H]1C[C@@H]2CC[C@@H](C)[C@@](O)(O2)C(=O)C(=O)N2CCCC[C@H]2C(=O)O[C@H]([C@H](C)C[C@@H]2CC[C@H](n3cnnn3)[C@H](OC)C2)CC(=O)[C@H](C)/C=C(\C)[C@@H](O)[C@@H](OC)C(=O)[C@H](C)C[C@H](C)/C=C/C=C/C=C/1C
Potency [1]: inactive | Potency [2]: inactive

C=C(C)C1CCC2(C(=O)O[C@@H]3O[C@H](CO[C@@H]4O[C@H](CO)[C@@H](O)[C@H](O)[C@H]4O)[C@@H](O)[C@H](O[C@@H]4O[C@@H](C)[C@H](O)[C@@H](O)[C@H]4O)[C@H]3O)CCC3(C(=O)O)C(CCC4C5(C)CCC(O)C(C)(C)C5CCC43C)C12 (some centres not stated)
Potency [1]: inactive | Potency [2]: inactive
